A short description of assay [1]: inhibitors of TNFa-induced NFkB p65 translocation, primary screen, imaging, HUVEC, MLSMR starter and 10KST1 sets (AID 438;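 active = inhibition above 20% together with a positive visual image hit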;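 also: compound added about 3h40 before a 20 min TNFalpha stimulation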;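 as to inhibition: signal is the nuclear over cytoplasmic p65 intensity ratio per well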). The settings on record: HUVEC TNFa-induced p65 nuclear translocation; cell count: measured here: nuclei count (cytotoxicity indicator), at 2.08 µM; inhibition: at 2 µM, stronger effect = higher value, 0% TNFa-plus-vehicle, 100% no-TNFa wells.
The nature of assay [2]: reduction of polyQ htt aggregates in cells – imaging, exon1htt(103Q)mCFP cells, high-content imaging, primary screen (AID 483;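 active = visual image review flags a hit and inhibition of aggregation exceeds 20%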;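 also: compound exposure lasted 3 days before fixation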;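 as to nuclei count: percent of the per-plate median nuclei count of sample wells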). The settings on record: exon1htt(103Q)mCFP cell line, aggregate imaging, at 2 µM; inhibition of aggregation: stronger effect = higher value; nuclei count: measured here: cell count, toxicity.
A short description of assay [3]: endothelial E-selectin expression blockers – imaging, HUVEC, immunofluorescence, MLSMR starter and 10KST1 sets, primary screen (AID 487;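 active = visually confirmed hit in the image check and inhibition above 20%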;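 as to inhibition: signal is fraction of cell area covered by stained E-selectin grains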;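 as to nuclei count: 100% = median nuclei count of all wells on the same plate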). The settings on record: HUVEC TNFalpha-induced E-selectin immunofluorescence imaging, at 2 µM; inhibition: stronger effect = higher value; nuclei count: measured here: cell number, toxicity.
Assay [4] addresses Voltage-gated potassium channel subunit beta-2 (Rattus norvegicus) (UniProt P62483). Kind of assay: inhibitors of rat Kvbeta2 reductase activity – biochemical, NADPH fluorescence, primary screen (AID 622;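 active = fluorescence slope higher than the sample average by over 3 SD, cut at about -0.22 in these data, passing the limit was not always enough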;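 also: slope of raw intensity against log time taken from 70 to 1610 s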). The settings on record: recombinant KvBeta, 4-cyanobenzaldehyde reduction, at 10 µM, stronger effect = higher value.
For assay [5] the target is unchanged. The assay is described as follows: enhancers of rat Kvbeta2 NADPH turnover – biochemical, NADPH fluorescence, primary screen (AID 623;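 active = NADPH fluorescence slope more negative than the mean of all samples by about 3 SD, 99.7% confidence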;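 also: fluorescence intensity change per second fitted from 20 to 320 s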). The settings on record: Recombinant KvBeta, NADPH fluorescence decrease slope, 10 min; at 10 µM; stronger effect = lower value.
Assay [6] has as its target Alpha-2C adrenergic receptor (Homo sapiens) (UniProt P18825). The assay is described as follows: compounds altering alpha2C-coupled GIRK flux – cell-based, HEK293 alpha2C/GIRK1/2, thallium flux, primary screen (AID 624).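 Also: slope of fluorescence ratio to pre-addition baseline per second over 15 to 24 s.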 The settings on record: thallium flux BTC fluorescence, at 10 µM, actives lie on both sides.
Assay [7] is described as follows: blockers of RIG-like receptor reporter activation – cell-based, Sendai virus stimulus, luciferase, 10K MLSCN set, TLR/RLR signaling modifier project, primary screen (AID 602276;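 active = inhibition at or above 50% at 10 µM; inactive = inhibition below 50%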;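 also: firefly luciferase from ISG56 promoter only with Renilla not read in this screen; 0% = Sendai virus plus DMSO and 100% = medium plus DMSO without virus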). The settings on record: HEK293 RL24 IRF3 luciferase reporter, at 10 µM, stronger effect = higher value.
Assay [8] can be described thus: TLR3 IRF3 reporter activation blockers – cell-based, poly I:C stimulus, luciferase, 10K MLSCN set, primary screen (AID 602277;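 active = inhibition of the reporter signal at or above 50%; inactive = inhibition below 50%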). The settings on record: HEK293-TLR3 RL24 IRF3 luciferase reporter, at 10 µM, stronger effect = higher value. On the technique in general: Reporter assays use an easily measured gene product as a stand-in for the process of interest.

Active and inactive are the calls of the source.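 The calls were made as follows, unless noted: active = fluorescence slope after compound addition differing from the mean of all screened samples at 99.7% confidence, in either direction; inactive = the rest.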

The record followed here is PubChem BioAssay.

Chain of Alpha-2C adrenergic receptor (Homo sapiens) (P18825 whole entry, looked up): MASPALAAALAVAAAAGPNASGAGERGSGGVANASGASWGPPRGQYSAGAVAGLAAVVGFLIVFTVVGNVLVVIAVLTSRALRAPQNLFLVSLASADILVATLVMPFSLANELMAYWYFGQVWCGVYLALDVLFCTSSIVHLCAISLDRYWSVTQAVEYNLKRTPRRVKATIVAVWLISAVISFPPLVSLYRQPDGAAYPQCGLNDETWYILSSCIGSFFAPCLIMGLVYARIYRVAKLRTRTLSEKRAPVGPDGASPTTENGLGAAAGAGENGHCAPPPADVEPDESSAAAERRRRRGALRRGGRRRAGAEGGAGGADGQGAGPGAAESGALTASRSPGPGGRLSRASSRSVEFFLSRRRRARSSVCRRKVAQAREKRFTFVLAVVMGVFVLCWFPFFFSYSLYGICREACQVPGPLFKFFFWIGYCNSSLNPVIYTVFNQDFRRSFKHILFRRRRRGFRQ
Chain of Voltage-gated potassium channel subunit beta-2 (Rattus norvegicus) (P62483 whole entry, looked up): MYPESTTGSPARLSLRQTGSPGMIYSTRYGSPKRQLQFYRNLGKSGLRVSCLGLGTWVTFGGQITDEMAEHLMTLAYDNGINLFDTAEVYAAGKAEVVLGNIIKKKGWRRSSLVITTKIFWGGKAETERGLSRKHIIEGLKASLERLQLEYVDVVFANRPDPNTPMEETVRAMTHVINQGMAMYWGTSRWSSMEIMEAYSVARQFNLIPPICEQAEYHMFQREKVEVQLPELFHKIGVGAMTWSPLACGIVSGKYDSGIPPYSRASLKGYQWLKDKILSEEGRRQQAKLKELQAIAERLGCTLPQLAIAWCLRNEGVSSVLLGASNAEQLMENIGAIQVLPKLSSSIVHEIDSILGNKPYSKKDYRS

What is called inhibition is the change of the read-out against control, counted positive when it falls. On to `Cc1cccc(NC(=O)CSc2nnc(-c3cc(C)n(-c4ccccc4)c3C)o2)c1C`, for which the cell count in assay [1] was determined as 590. Besides, the inhibition in assay [1] is -16.6% (inactive); in assay [3], -27.3% (inactive); in assay [7], 5.08% (inactive); in assay [8], 52.9% (active). Moreover, the inhibition of aggregation in assay [2] is -14.8% (inactive). The figures for the nuclei count in assay [2] and in assay [3] were 48% and 111%, respectively. Moreover, the fluorescence slope in assay [4] is -0.6 (inactive). In addition, in assay [5], the NADPH fluorescence slope is -1.4e-05 (inactive). For the same molecule, the slope in assay [6] is 0.00877 (inactive).
Take `c1cc2c(cc1Nc1nc(-c3ccc4c(c3)OCO4)cs1)OCCO2`: the cell count in assay [1] came to 351. The inhibition in assay [1] was 0.4% (inactive); in assay [3], -36.9% (inactive); in assay [7] it was -63.5% (inactive); in assay [8], -126% (inactive). Besides, the inhibition of aggregation in assay [2] is 10% (inactive). In addition, the figures for the nuclei count in assay [2] and in assay [3] were 104% and 118%, respectively. Besides, the fluorescence slope in assay [4] was -0.188 (inactive). The NADPH fluorescence slope in assay [5] is -2.8e-06 (inactive). In assay [6], the slope is 0.00387 (inactive).
With `COC(=O)C1CCN(C(=O)NC(C)(C)C)CC1`, in assay [1], the cell count is 307. In addition, the inhibition in assay [1] is -4.5% (inactive); in assay [3], -37.4% (inactive); in assay [7] it was 5.02% (inactive); in assay [8], 14.9% (inactive). The inhibition of aggregation in assay [2] is 14.5% (inactive). Besides, the nuclei count stood at 82.1% in assay [2] and 99.6% in assay [3]. The fluorescence slope in assay [4] is -0.618 (inactive). Besides, the NADPH fluorescence slope in assay [5] was -4.3e-05 (inactive). For the same molecule, in assay [6], the slope was 0.00637 (inactive).
Regarding `CN(C(=O)c1cc2sccc2n1C)C1CCCCC1`, the cell count in assay [1] stood at 227. The inhibition in assay [1] is 1% (inactive); in assay [3] it was -64% (inactive); in assay [7], -56.2% (inactive); in assay [8] it was -93.3% (inactive). For the same molecule, the inhibition of aggregation in assay [2] is 5.1% (inactive). In addition, the results for the nuclei count in assay [2] and in assay [3] were 80.1% and 116%, respectively. The fluorescence slope in assay [4] was -0.487 (inactive). Moreover, the NADPH fluorescence slope in assay [5] was 2.7e-05 (inactive). Also, the slope in assay [6] was 0.00503 (inactive).
With `COc1ccc(Oc2c(C)oc3cc(OC(=O)N4CCOCC4)ccc3c2=O)cc1`, the cell count in assay [1] worked out at 770. Also, the inhibition in assay [1] is -4.9% (inactive); in assay [3] it was -28.1% (inactive); in assay [7], 3.22% (inactive); in assay [8], -6.73% (inactive). Besides, in assay [2], the inhibition of aggregation was 11.1% (inactive). For the same molecule, the values for the nuclei count in assay [2] and in assay [3] were 95.2% and 112%, respectively. The fluorescence slope in assay [4] was -0.402 (inactive). In addition, the NADPH fluorescence slope in assay [5] was 2.6e-05 (inactive). Also, the slope in assay [6] was 0.00567 (inactive).
As to `COc1ccc(OC)c(S(=O)(=O)N2CCN(c3c(C)cccc3C)CC2)c1`, the cell count in assay [1] was 622. Also, the inhibition was 1.1% (inactive) in assay [1], -9.3% (inactive) in assay [3], 9.96% (inactive) in assay [7] and 30.5% (inactive) in assay [8]. The inhibition of aggregation in assay [2] is 30.2% (inactive). In addition, the nuclei count is 111% in assay [2] and 102% in assay [3]. Further, the fluorescence slope in assay [4] was -0.541 (inactive). For the same molecule, the NADPH fluorescence slope in assay [5] was -4.7e-05 (inactive). In addition, the slope in assay [6] was 0.00796 (inactive).
Turning to `COc1ccc(CCn2c(NCCCN3CCOCC3)nc3c2c(=O)[nH]c(=O)n3C)cc1`, the cell count in assay [1] worked out at 395. In addition, the inhibition is 2.1% (inactive) in assay [1], -6.4% (inactive) in assay [3], -6.62% (inactive) in assay [7] and -4.13% (inactive) in assay [8]. In addition, the inhibition of aggregation in assay [2] is -5.3% (inactive). Further, the nuclei count in assay [2] came to 110%; in assay [3], 99.3%. The fluorescence slope in assay [4] was -0.539 (inactive). For the same molecule, the NADPH fluorescence slope in assay [5] is 2.7e-05 (inactive). In addition, in assay [6], the slope is 0.00501 (inactive).
As for `Cc1cc(C(=O)N2CCN(c3ncccn3)CC2)cs1`, in assay [1], the cell count is 401. Further, the inhibition in assay [1] was -0.7% (inactive); in assay [3], 0.9% (inactive); in assay [7] it was 13.1% (inactive); in assay [8], -6.87% (inactive). Besides, the inhibition of aggregation in assay [2] is 4.3% (inactive). The results for the nuclei count in assay [2] and in assay [3] were 99% and 110%, respectively. For the same molecule, the fluorescence slope in assay [4] is -0.591 (inactive). The NADPH fluorescence slope in assay [5] was -2.2e-05 (inactive). The slope in assay [6] was 0.00264 (inactive).
As for `CCSC1=C(C#N)C(c2ccccc2OC)CC(=O)N1` (stereo not given), the cell count in assay [1] worked out at 631. Besides, the inhibition in assay [1] was -1.9% (inactive); in assay [3] it was -16.2% (inactive); in assay [7], -0.399% (inactive); in assay [8], 17.9% (inactive). In addition, the inhibition of aggregation in assay [2] is -4.5% (inactive). The nuclei count was 86.7% in assay [2] and 106% in assay [3]. Also, the fluorescence slope in assay [4] is -0.436 (inactive). Also, in assay [5], the NADPH fluorescence slope is 1.7e-05 (inactive). Moreover, the slope in assay [6] is 0.00579 (inactive).
As to `COc1ccccc1NC(=O)CSc1nnnn1-c1ccc2c(c1)OCO2`, in assay [1], the cell count came out at 349. Further, the inhibition in assay [1] is -9.4% (inactive); in assay [3] it was -122% (inactive); in assay [7], 12.2% (inactive); in assay [8], 26.1% (inactive). In addition, the inhibition of aggregation in assay [2] was 21.1% (inactive). Besides, the figures for the nuclei count in assay [2] and in assay [3] were 88.6% and 104%, respectively. Besides, the fluorescence slope in assay [4] is -0.487 (inactive). In addition, in assay [5], the NADPH fluorescence slope is 3.9e-05 (inactive). The slope in assay [6] is 0.00668 (inactive).
